Sa helicase inh: inhibitors of S. aureus replicative helicase, primary screen, biochemical, fluorescence unwinding readout. purified S. aureus helicase, fluorescence unwinding assay. inhibition, % (no concentration beside the values). 0.05% of 120,000 active; in the data active = inhibition above about 25%, passing the limit was not always enough
Sa growth inh: S. aureus growth inhibition at 42 and 30 °C, primary screen, LtaS inhibitor project, RN4220, two temperatures; 0.53% of 170,000 active; OD600, 20 h, 42 °C; hits give low values; relative growth, % (concentration not given with the values);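 active = relative growth at most 50% at the other temperature and 20+ points below 30 °C, or under 10% at both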
Each line names hits and unclear results; the compound was inactive in the other large screens. The sample as a whole holds a higher share of hits than the screen did.

O=C(NCCN1CCOCC1)Nc1c[nH]c2ccccc2c1=O	none
CCC(C)(C)NC(=O)C(NS(=O)(=O)c1cccs1)c1ccccc1 (stereo not given)	none (no result: Sa helicase inh)
O=C(O)c1ccc(-c2nnco2)cc1	none
CN(Cc1ccccc1)S(=O)(=O)c1ccc2c(c1)n(C)c(=O)c(=O)n2C	none
CCCSc1ncc(Cl)c(C(=O)Nc2ccc(S(=O)(=O)N(C)c3ccccc3)cc2)n1	none (no result: Sa helicase inh)
CCn1cc(C(=O)O)c(=O)c2cc(F)c(N3CCN(C(C)=O)CC3)cc21	none
N#Cc1c(Cl)cccc1-n1ccnc1	none
O=C(Nc1ccccc1)Nc1ccc2snnc2c1	none
Cn1c(Cc2cccs2)nnc1SCCN1C(=O)c2ccccc2C1=O	none
Cc1ccc(-n2c(=O)oc3ccc(Cl)cc3c2=O)cc1	none
CC(C)(O)C1Cc2cc(/C=C/C(=O)O)c(O)cc2O1 (stereo not given)	none
Cn1c(C(=O)O)c(CC(=O)N2CCCCCC2)c2ccccc21	none
CC1=C(C(=O)O)N2C(=O)[C@@H](NC(=O)[C@H](N)c3ccccc3)[C@H]2SC1	none (no result: Sa helicase inh)
NNC(=O)COc1ccccc1	none (no result: Sa helicase inh)
O=C1c2ccccc2C(=O)N1Cc1ccc(Cl)cc1	none
C/C=C\C1=C(C(=O)O)N2C(=O)C(NC(=O)C(N)c3ccc(O)cc3)C2SC1 (stereo not given)	Sa growth inh 1.2 (no result: Sa helicase inh)
CN(Cc1ccccc1)S(=O)(=O)c1ccc2[nH]c(=O)c(=O)[nH]c2c1	none
Cc1cc(C)cc(Nc2nc3cc(Cl)c(Cl)cc3nc2-n2nc(C)cc2C)c1	none (no result: Sa helicase inh)
Cc1ccc(NC(=O)c2nc(S(=O)(=O)Cc3ccc(F)cc3)ncc2Cl)cc1C	none (no result: Sa helicase inh)
O=S(=O)(c1cccc2ccccc12)N1CCCCC1	none
CO[C@H]1/C=C/O[C@@]2(C)Oc3c(C)c(O)c4c(O)c(c5c(nc6cc(C)ccn65)c4c3C2=O)NC(=O)/C(C)=C\C=C\[C@H](C)[C@H](O)[C@@H](C)C(O)[C@@H](C)[C@H](OC(C)=O)[C@@H]1C (stereo not given in full)	Sa growth inh -0.8 (no result: Sa helicase inh)
Cc1cc(-c2nnc(-c3ccc(C(F)(F)F)cn3)o2)no1	none
CN(C)/C=C/C(=O)c1ccccc1	none
Fc1cccc(CSc2ncnc3nc[nH]c23)c1	none (no result: Sa growth inh)
Cc1nn(CO)c(C)c1Sc1ccc(Br)cc1	Sa growth inh 18
CCCCN(CC)S(=O)(=O)c1ccc(C(=O)Nc2nnc(COC)o2)cc1	Sa growth inh -0.5
O=C(Nc1ccc(I)cc1)c1ccc(COc2ccccc2Br)o1	none
Cc1noc(C)c1CC(=O)Nc1cc(C(F)(F)F)ccc1NC1CCCCC1	none
CCN(Cc1ccccc1)S(=O)(=O)c1ccc(C(=O)Nc2nnc(COC)o2)cc1	Sa growth inh 5.7
CS(=O)(=O)c1ccc(C(O)[C@H](CF)NC(=O)C(Cl)Cl)cc1 (stereo not given in full)	Sa growth inh -0.8 (no result: Sa helicase inh)
C=CCN(CC=C)S(=O)(=O)c1ccc(C(=O)Nc2nnc(-c3ccc(OC)cc3)o2)cc1	none
O=C1OC(c2ccccc2)=C/C1=C/c1ccccc1	Sa growth inh -0.6 (no result: Sa helicase inh)
O=C(CCSCc1ccc(Cl)cc1)N1CCN(c2ccccc2)CC1	none
O=c1oc2ccc(Cl)cc2c(=O)n1-c1cccc(C(F)(F)F)c1	Sa growth inh -0.7
Cc1cc(NS(=O)(=O)c2ccc(N=Cc3ccccc3O)cc2)no1	none
Cc1ccc(S(=O)(=O)CCC(=O)c2ccc(O)cc2O)cc1	Sa growth inh -0.2
O=C(Cc1ccc(F)cc1)N/N=C/c1ccc(C(=O)O)cc1	none
Cc1cc(Nc2ccc(F)cc2)nc(-n2nc(C)cc2C)n1	Sa growth inh 2.5 (no result: Sa helicase inh)
CC(C)c1cc2cc(/C=C/C(=O)O)c(O)cc2o1	Sa growth inh -0.3
CCN1/C(=C/C2=CC(=O)CC(C)(C)C2)Sc2ccccc21	Sa growth inh 1.0
Cc1cc(C(F)(F)F)n2ncnc2n1	none
CCn1c2ccc(Cl)cc2c2cc(Cl)ccc21	none (no result: Sa helicase inh)
c1cncc(-c2nc(NCCSCc3ccco3)c3ccccc3n2)c1	Sa growth inh 5.9
CC(C)Sc1ncc(Cl)c(C(=O)Nc2nnc(C(C)C)s2)n1	none (no result: Sa helicase inh)
C[N+](C)(CCOc1ccccc1)Cc1ccccc1	none (no result: Sa helicase inh)
CCc1c(C)sc2c1CCN(Cc1ccccc1)C2c1ccccc1 (stereo not given)	Sa growth inh -1.1 (no result: Sa helicase inh)
CCCC(C)C(=O)Nc1nnc(Cc2ccc(OC)cc2)s1 (stereo not given)	none
Cc1ccc(-c2ccc(CCC(=O)O)o2)cc1	Sa growth inh -1.4
Fc1ccc(Nc2nc3nonc3nc2Nc2ccccc2F)cc1	Sa growth inh -0.6
C[n+]1ccc(/C=C/c2ccc(N3CCCC3)o2)cc1	Sa helicase inh 57
C[n+]1ccc(/C=C\c2ccco2)c2ccccc21	Sa growth inh 3.2
O=C(SCc1nc2ccccc2[nH]1)c1ccc(-c2ccccc2)cc1	none
COC(=O)c1sc(S(C)(=O)=O)c(C#N)c1-c1cccs1	Sa growth inh 0.2
CCOC(=O)c1ccc(-c2ccc(/C=C3/C(=O)Nc4ccccc43)o2)cc1	none
COC(=O)c1c2c(n3ccccc13)C(=O)c1ccccc1C2=O	none (no result: Sa growth inh)
CN1CCN(c2ccc(Nc3ccnc4cc(Cl)ccc34)cc2Cl)CC1	none
CCS(=O)(=O)c1nc2ccccc2n1CC(=O)N(C)c1ccccc1	none
Cc1ccc(NC(=O)c2cccc(S(C)(=O)=O)c2)cc1	none
CC1(C)S[C@@H]2[C@H](NC(=O)COc3ccccc3)C(=O)N2[C@H]1C(=O)O	Sa growth inh -0.9 (no result: Sa helicase inh)
N#CSc1c(Cl)nc2sccn12	Sa growth inh 1.8
COc1cccc(/C(O)=C/c2nc3ccc(C(=O)Nc4cccc(C)c4)cc3[nH]c2=O)c1	none
N#C/C(=C/c1ccc(-c2cc(C(=O)O)ccc2Cl)o1)C(=O)NCCc1c[nH]c2ccccc12	Sa growth inh 9.7
N#C/C(=C\c1ccc(-c2cc(C(F)(F)F)ccc2Cl)o1)C(=O)O	none
O=C1/C(=C/c2cccnc2)CCCC/C1=C\c1cccnc1	none (no result: Sa growth inh)
COc1ccc(-n2nc3ccc(NC(=O)CSc4ccc(Cl)cc4)cc3n2)cc1	none
CSc1ncccc1C(=O)OCC(=O)Nc1ccccc1C(=O)NC1CC1	none
CN(c1ccccc1)S(=O)(=O)c1ccc(C(=O)Nc2nnc(C(F)(F)F)o2)cc1	Sa growth inh 3.2
Cc1ccc(O)c(-c2cc(C(F)(F)C(F)(F)F)nc(-c3ccccc3)n2)c1	none
C/C(=N\NC(=O)COc1ccc(Br)cc1)c1ccc2c(c1)OCO2	none
FC(F)(F)CN(Cn1nc(-c2ccco2)oc1=S)Cn1nc(-c2ccco2)oc1=S	none
COc1ccc(-c2nnc(NC(=O)C3CC3)o2)cc1	none
Cc1cc(Nc2ccccc2C)nc(-n2nc(C)cc2C)n1	Sa growth inh -0.2 (no result: Sa helicase inh)
CCN(CC)Cc1nc2sc(C)c(C)c2c(=S)[nH]1	Sa growth inh -0.7
CC(C)(Oc1ccc(Cl)cc1)C(=O)Nc1nnc(C(F)(F)F)s1	Sa growth inh -1.1
CCn1c(O)c(N=NS(=O)(=O)c2ccc(C)cc2)c2cc(Cl)ccc21	Sa growth inh 0.8
Cc1ccc(Cl)cc1NCc1nnc2n1CCCCC2	none (no result: Sa helicase inh)
O=c1cc(C(F)(F)F)[nH]c2ccc(Br)cc12	none (no result: Sa helicase inh)
C[C@@H](O)[C@H]1C(=O)N2C(C(=O)O)=C(S[C@@H]3CN[C@H](C(=O)N(C)C)C3)[C@H](C)[C@H]12	Sa growth inh -0.5 (no result: Sa helicase inh)
Cc1c(Cl)ccc2sc(N(Cc3ccccn3)C(=O)c3ccco3)nc12	none
O=C(Nc1nnc(-c2ccc(Cl)cc2)o1)C1CC1	Sa growth inh 2.6
O=C(CCc1nnc2n(Cc3ccccc3)c(=O)c3ccccc3n12)NCc1ccccn1	none
CC1=CC(=O)c2ccccc2C1=O	none (no result: Sa helicase inh)
CCCCNc1ccc(C(F)(F)F)cc1N	none
Cc1c(C)c(C)c(C#CCO)c(C)c1C	Sa growth inh 3.2
CN(C)C(=O)c1cc(F)c(F)c(F)c1F	none (no result: Sa growth inh)
NC(=O)Cn1cc(F)c(=O)[nH]c1=O	none
Nc1c(S(=O)Cc2ccc(Cl)cc2)sc2nc3c(cc12)CCCC3 (stereo not given)	none
COc1cc2ccc3c(CCN(C)C)cc(OC)c(OC)c3c2cc1OC	none
CC(C)(C)c1cc(C(c2ccccn2)N2CCCC2)cc(C(C)(C)C)c1O (stereo not given)	none
CC(C)(C)C(C)(C#N)Nc1ccc(Cl)cc1 (stereo not given)	none

Bioassay records deposited in PubChem BioAssay by ICCB-Longwood Screening Facility, Harvard Medical School.
